In the library only some 12% were active in any assay of this set; here they are far more common.
HP1b chromo inh – blocks HP1-beta chromodomain binding to methylated histone tails; AlphaScreen HP1-beta / biotin-H3K9me3 peptide binding; Potency, µM (series often up to 114 µM), without a hit: top-dose activity change, negative = inhibition, most hits filed as inhibitors; 390,000 tested, 0.56% active; note: potency is the fitted concentration of half-maximal effect; nearly all actives have a fitted effect of over 70% in size
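HP1-beta protein (50 nM final) preincubated 30 min at room temperature with biotinylated H3(1-18)K9me3 peptide (50 nM) in PBS pH 7.4, 0.01% Tween-20, then compound added for 30 min. AlphaScreen streptavidin donor/nickel chelate acceptor beads (10 ug/mL final), 30 min dark, luminescence read.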
BAZ2B block – BAZ2B (human) inhibition | Q9UIF8 | AlphaScreen BAZ2B-H3K14Ac peptide displacement | Potency, µM (series often up to 114 µM), inactives show at the top dose activity change, negative = inhibition, actives largely listed as inhibitors | 360,000 tested, 4.4% active | AID 504333; note: potency is the fitted concentration of half-maximal effect; % is set by controls: 0 for no effect and ±100 for the full control effect; nearly all actives have a fitted effect of over 60% in size
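Multi-concentration screen (max 110 uM) measuring displacement of acetylated histone H3 peptide from BAZ2B by AlphaScreen, using 50 nM protein, 50 nM peptide and 10 ug/mL streptavidin donor plus Ni-chelate acceptor beads.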
G9a block – blocks human histone lysine methyltransferase G9a; Q96KQ7; G9a H3K9 monomethylation, AlphaScreen, 2 h; Potency, µM (titrated, usually from 102 µM), for inactives: at the highest dose activity, negative = inhibition, usual class: inhibitors; 350,000 tested, 8.8% active; AID 504332; note: potency is the fitted concentration of half-maximal effect; % is set by controls: 0 for no effect and ±100 for the full control effect; nearly all actives have a fitted effect of over 75% in size
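Step 1: enzyme (final 20 nM) with compound, 15 min RT. Step 2: substrate peptide 500 nM and SAM 20 uM, 2 h RT. Step 3: anti-H3K9me1 antibody and AlphaScreen beads, 10 min, then plate read.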
JMJD2A Tudor inh – inhibitors of human JMJD2A Tudor domain; 390,000 tested, 4.4% active; Potency, µM (doses to about 114 µM), without a hit: top-dose activity change, negative = inhibition, actives largely listed as inhibitors; AlphaScreen JMJD2A-Tudor / H3K4me3 peptide binding; O75164; note: potency is the fitted concentration of half-maximal effect; % is set by controls: 0 for no effect and ±100 for the full control effect; nearly all actives have a fitted effect of over 50% in size
PI5P4K alpha inh – PI5P4K alpha (human) kinase inhibition; 330,000 tested, 1.2% active; max response, %; PI5P4Kalpha enzyme, ADP-Glo luminescence, 60 min; stronger effect = lower value; active = max response of -50% or lower; inconclusive = between -30% and -50%; inactive = -30% or higher; note: value at the top dose of about 77 µM; % is set by controls: 0 for no effect and ±100 for the full control effect
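Single end-point luminescence (ADP-Glo) quantified ADP from PI5P4Kalpha turnover; ATP 5 microM final, 1 h at RT, 0.1% CHAPS and 0.28 mM EGTA in HEPES pH 7.4.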
PLK1 PBD inh – blocks phosphopeptide binding to human PLK1 polo-box domain. P53350. Plk1 PBD binding of FITC phosphopeptide, fluorescence polarization. Potency, µM, inactives show max response, negative = inhibition, usual class: inhibitors. 360,000 tested, 2.8% active. AID 720504; note: potency is the fitted concentration of half-maximal effect; series mostly up to about 57 µM; % is set by controls: 0 for no effect and ±100 for the full control effect; nearly all actives have a fitted effect of over 65% in size
* = called active by the depositor; ? = inconclusive; . = no result given; [ ] = another dose, or the depositor's remark. Unless noted, calls come from the whole dose curve; as a rule, active = well fitted curve in the direction sought with a large enough effect; inconclusive = small, poorly fitted or top-dose-only effect, or another doubt; inactive = no such curve, though single readings can be large; an effect the other way counts as inactive or inconclusive.

SMILES	HP1b chromo inh	BAZ2B block	G9a block	JMJD2A Tudor inh	PI5P4K alpha inh	PLK1 PBD inh
CCN(CC)CCN(C(=O)c1ccco1)c1nc2cc(C)cc(C)c2s1	-8%	-33%	-40%[59 µM]	?	.	.
Cc1nn(-c2ccc(N3CCCC3)nn2)c(C)c1CCC(=O)NCc1ccc(OC(C)C)cc1	39%	-33%	5%[59 µM]	-12%	.	.
O=[N+]([O-])c1ccccc1OCCCN1CCc2ccccc2C1	34%	-35%	?	-20%	0	-5%
O=C(CSc1ncc(C(F)(F)F)cc1Cl)N1CCN(S(=O)(=O)c2ccc3ccccc3c2)CC1	-8%	-3%	11%[59 µM]	?	.	24µM*
CNC(=O)c1c(NC(=O)CCS(=O)(=O)c2ccc(C)cc2)sc2c1CCN(C(=O)OC)C2	15%	-4%	50µM*	-9%	-2	?
Cc1ccc(CNC(=O)c2ccc3c(=O)n(CC4CCCO4)c(=S)[nH]c3c2)cc1 (centres undefined)	25%	3%	2%[59 µM]	-10%	.	-6%
CCCCC(=O)Nc1nnc(S(=O)(=O)N(C)Cc2ccc(Cl)cc2)s1	37%	-9%	?	-2%	.	.
CN(C(=O)c1ccncc1)c1nnc(-c2cccnc2)s1	18%	-5%	16%[59 µM]	-11%	-9	-6%
COc1ccc(S(=O)(=O)N2CCC(C)CC2)cc1N(C)S(=O)(=O)c1ccccc1	21%	-17%	23%	1%	-1	5%
O=c1c2ccccc2nc(-c2ccc(Cl)cc2)n1CCCOc1ccccc1F	56%	14%	-36%[59 µM]	9%	.	.
COc1ccc(-c2cc(C3CCN(C(=O)OC(C)(C)C)CC3)[nH]n2)cc1	-15%	-13%	3%	?	-13	-13%
COc1cc(/C=C(\C#N)c2ccccn2)cc(OC)c1O	24%	-17%	?	-21%	-3	24%
O=c1c2ccccc2nc2n1CCCCC2	17%	5%	9%[59 µM]	-23%	2	-8%
CC1=CC(=NOC(=O)/C=C/c2ccccc2)C=C(C)C1=O	-21%	13µM*	30%[0.501 µM]	-27%	-5	19µM*
COCCCN1C2=C(C(=O)CC(C)(C)C2)C(c2ccc(OC)c(OC)c2)C2=C1CC(C)(C)CC2=O	23%	-17%	71µM*	-11%	0	-1%
CC(=O)Nc1ccc(NC(=O)Cn2c(CC(=O)N3CCCC3)nc3ccccc32)cc1	?	-19%	-1%[59 µM]	?	.	30µM*
CC1CCN(CCCN2C(=O)C3C(C(=O)Nc4ccc(Cl)cc4)C4C=CC3(O4)C2C(=O)NC2CCCCC2)CC1 (centres undefined)	-11%	-3%	40µM*	-15%	4	-10%
COc1ccccc1CN1CC(C(=O)N(C)CCc2nc3ccc(F)cc3[nH]2)CCC1=O (centres undefined)	26%	-13%	-5%	-24%	1	3%
CCOc1ccc(OCC)c(NC(=O)C2CCN(S(=O)(=O)c3ccc4c(c3)CC(C)N4C(C)=O)CC2)c1 (centres undefined)	-4%	-8%	-3%[59 µM]	?	1	30µM*
COCCNC(=O)CSc1nc2cc3c(cc2c(=O)n1Cc1ccc(C(=O)NCCc2ccc(OC)c(OC)c2)cc1)OCO3	18%	-4%	4%[59 µM]	-9%	.	.
CCC(Sc1nnc2c(n1)[nH]c1ccccc12)C(=O)Nc1ccccc1OC (centres undefined)	-1%	-28%	-12%[59 µM]	-21%	.	.
COc1ccccc1C(=O)N/C(=C/c1ccco1)C(=O)Nc1cccc(C(=O)O)c1	4%	?	?	79µM*	?	-4%
Cc1ccc(-n2c(Cc3ccccc3)n[nH]c2=S)cc1	-5%	-23%	2.2µM*	7.1µM*	.	-8%
O=C(O)CC1=C(O)C(=O)N(c2ccccc2)C1c1ccccc1 (centres undefined)	40%	9%	13µM*	-20%	-2	-12%
O=C(CSc1nc2c([nH]c3ccccc32)c(=O)n1-c1ccccc1)c1ccc(Cl)cc1	21%[57 µM]	2%	4%[59 µM]	-11%	.	.
SMILES	HP1b chromo inh	BAZ2B block	G9a block	JMJD2A Tudor inh	PI5P4K alpha inh	PLK1 PBD inh
CCc1cccc(NC(=O)CCNS(=O)(=O)c2ccc3c(c2)oc(=O)n3C)c1	47%	-19%	46%	7%	0	4%
Cc1c(NC(=O)C(CC(=O)O)NCc2ccco2)c(=O)n(-c2ccccc2)n1C (centres undefined)	-7%	50µM*	?	5µM*	2	-1%
COCCNC(=O)CCC(=O)NNc1nc2ccccc2c2nc(C)nn12	33%	4%	15%	79µM*	0	0%
CCc1cccc(C)c1NC(=O)C1=C(C)C(=O)OC12CCC(C)CC2 (centres undefined)	25%	-7%	9%[59 µM]	0%	.	.
CCCN1C=CC(=C/C=C(\C#N)C(=O)OCC)C=C1	.	50µM*	?	.	.	.
COc1cccc(C2C=C(c3ccc(Br)s3)Nc3ncnn32)c1OC (centres undefined)	26%	?	28µM*	-24%	-9	0%

Screening data from PubChem BioAssay.
